Compounds with a hit are over-represented: about 3.5% of the library has one in this group of screens.
14-3-3 Bad PPI – disrupts binding of bovine 14-3-3 zeta to phospho-Bad peptide. inhibition, % at 21.7 µM. TR-FRET 14-3-3zeta/Dy647-pBad peptide displacement, 1 h. 220,000 tested, 0.71% active;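 active = inhibition above about 70%, limit read from the data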;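 note: 0% = full 14-3-3 plus peptide FRET controls and 100% = background without 14-3-3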
Target sequence (P63103 whole entry, looked up): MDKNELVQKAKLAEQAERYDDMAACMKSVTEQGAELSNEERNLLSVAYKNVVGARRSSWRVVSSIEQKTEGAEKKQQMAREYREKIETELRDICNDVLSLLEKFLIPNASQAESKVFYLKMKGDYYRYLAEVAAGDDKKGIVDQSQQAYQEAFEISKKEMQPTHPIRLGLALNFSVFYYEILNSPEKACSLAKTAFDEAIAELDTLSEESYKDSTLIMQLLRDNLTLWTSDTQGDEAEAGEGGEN
Mcl1 Bid PPI – disrupts binding of human Mcl-1 to Bid peptide. Q07820. TR-FRET Mcl-1/Bid-Dy647 peptide binding, 1536-well. inhibition, % at 21.7 µM. 220,000 tested, 0.97% active. AID 1021;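 active = compounds that cut the binding signal by more than half at the single screening dose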;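 note: His-tagged Mcl-1 with europium anti-His antibody binding Bid BH3 peptide; 0% = Mcl-1 plus peptide wells and 100% = peptide-only wells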
Target sequence (Q07820 whole entry, looked up): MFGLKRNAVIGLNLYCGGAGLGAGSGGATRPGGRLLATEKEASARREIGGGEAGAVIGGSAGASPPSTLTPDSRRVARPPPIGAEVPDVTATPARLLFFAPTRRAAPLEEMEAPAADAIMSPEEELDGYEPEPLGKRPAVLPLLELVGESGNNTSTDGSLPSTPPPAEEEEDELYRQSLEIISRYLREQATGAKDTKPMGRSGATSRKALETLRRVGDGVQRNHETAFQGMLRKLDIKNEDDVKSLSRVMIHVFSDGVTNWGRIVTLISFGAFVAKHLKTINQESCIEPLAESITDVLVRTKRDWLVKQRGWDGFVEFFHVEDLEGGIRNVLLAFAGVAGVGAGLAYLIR
Mcl1-Noxa inh – Mcl-1/Noxa interaction inhibition | TR-FRET Mcl-1/Noxa peptide binding, 2 h | 220,000 tested, 1.5% active | inhibition, % at 21.7 µM | AID 1022;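 active = compounds that cut the protein-peptide binding signal by more than 50% relative to plate controls in a single-dose test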;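 note: His-tagged Mcl-1 with rhodamine Noxa BH3 peptide and terbium anti-His antibody; 0% = Mcl-1 plus Noxa peptide wells and 100% = peptide-only wells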
Hck-Nef inh – inhibitors of human Hck kinase activated by Nef; P08631; Recombinant Hck-YEEI plus Nef, Z-Lyte FRET kinase assay; inhibition, % at 20 µM; AID 463187; 220,000 tested, 0.68% active;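 active = Hck-Nef kinase inhibition above about 50%, limit read from the data; inactive = inhibition below that limit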;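 note: 0% = DMSO with Hck plus Nef and 100% = Hck alone without Nef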
Mcl-1 Bim block – human Bim-Mcl-1 interaction inhibition; inhibition, % at 10 µM; Bead-based flow cytometry, Bim peptide-Mcl-1 binding; 190,000 tested, 0.1% active; Q07820; AID 1009; in the data active = inhibition above about 40%;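 note: 0% = no compound tracer wells and 100% = peptide blocker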
eIF4E 4G PPI – blocks eIF4E binding to eIF4G. 220,000 tested, 0.37% active. inhibition, % at 21.7 µM. P63073+Q04637. AID 782. TR-FRET eIF4E-eIF4GI(517-606) binding, 2 h;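 active = inhibition above about 30%, limit read from the data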;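 note: 0% = full FRET control wells and 100% = background wells lacking eIF4GI fragment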
Active calls of the source: *; [ ] = dose if it differs, or a comment.

For O=Cc1cn(-c2ccccc2)nc1-c1cc2cc(O)ccc2oc1=O the results were 14-3-3 Bad PPI 47, Mcl1 Bid PPI 61*, Mcl1-Noxa inh 38, Hck-Nef inh 52*, Mcl-1 Bim block -2 and eIF4E 4G PPI -6.
`CCOC(=O)N1CCN(C(=O)/C=C/c2c(C)nn(-c3ccc(F)cc3)c2Cl)CC1` gave 14-3-3 Bad PPI 1, Mcl1 Bid PPI -4, Mcl1-Noxa inh 1, Hck-Nef inh 20, Mcl-1 Bim block -5 and eIF4E 4G PPI 0.
COc1cc(C(=O)Nc2nnc(CC(C)C)s2)c([N+](=O)[O-])cc1OC was read as 14-3-3 Bad PPI 14, Mcl1 Bid PPI 5, Mcl1-Noxa inh 13, Hck-Nef inh -7, Mcl-1 Bim block 0 and eIF4E 4G PPI 2.
For O=C(CCCCCN1C(=O)c2ccccc2C1=O)NCc1ccccn1 the results were 14-3-3 Bad PPI 77*, Mcl1 Bid PPI 0, Mcl1-Noxa inh 12, Hck-Nef inh 0, Mcl-1 Bim block 0 and eIF4E 4G PPI 11.
`Cc1ccc(CSc2nnc([C@@H]3CCCN3)o2)cc1` gave 14-3-3 Bad PPI 8, Mcl1 Bid PPI 63*, Mcl1-Noxa inh 50, Hck-Nef inh 1, Mcl-1 Bim block -1 and eIF4E 4G PPI 4.
For CCc1ccc(C(=O)NNC(=O)OC)cc1 the results were 14-3-3 Bad PPI -14, Mcl1 Bid PPI 0, Mcl1-Noxa inh 11, Hck-Nef inh 21, Mcl-1 Bim block 0 and eIF4E 4G PPI 72*.
Screening O=C(/C=C/c1ccccc1)NC1CCCc2ccccc21 (stereo not drawn) returned 14-3-3 Bad PPI 3, Mcl1 Bid PPI -3, Mcl1-Noxa inh 23, Hck-Nef inh 18, Mcl-1 Bim block 0 and eIF4E 4G PPI 0.
COc1cccc(CN2CCN(C(=O)CC(C)C)CC2)c1 was read as 14-3-3 Bad PPI 34, Mcl1 Bid PPI 34, Mcl1-Noxa inh 28, Hck-Nef inh -1, Mcl-1 Bim block 1 and eIF4E 4G PPI 2.
CC1(C)CCCN(C(=O)c2coc(=O)c(Br)c2)C1 was read as 14-3-3 Bad PPI 43, Mcl1 Bid PPI -25, Mcl1-Noxa inh 79*, Hck-Nef inh 13, Mcl-1 Bim block 0 and eIF4E 4G PPI 25.
Screening CSc1nnc(-c2ccco2)c(-c2ccco2)n1 returned 14-3-3 Bad PPI 6, Mcl1 Bid PPI 27, Mcl1-Noxa inh 78*, Hck-Nef inh 11, Mcl-1 Bim block -1 and eIF4E 4G PPI 23.
`COc1ccc(S(=O)(=O)Nc2cccc(F)c2C)cc1C(=O)N1CCOCC1` gave 14-3-3 Bad PPI 1, Mcl1 Bid PPI -38, Mcl1-Noxa inh -2, Hck-Nef inh -5, Mcl-1 Bim block 11 and eIF4E 4G PPI 1.
For Cc1cccc(NC(=O)c2ccc(NC(C)c3ccccc3)c([N+](=O)[O-])c2)n1 (stereo not drawn) the results were 14-3-3 Bad PPI 22, Mcl1 Bid PPI -38, Mcl1-Noxa inh 8, Hck-Nef inh 1, Mcl-1 Bim block 0 and eIF4E 4G PPI -2.
For Cc1ccc(CNC(=O)c2ccc(N3CCc4ccccc43)c([N+](=O)[O-])c2)cc1 the results were 14-3-3 Bad PPI 19, Mcl1 Bid PPI -4, Mcl1-Noxa inh 29, Hck-Nef inh 0, Mcl-1 Bim block 5 and eIF4E 4G PPI 55*.
`CCOC(=O)c1ccc(NC(=O)Oc2ccccc2)cc1` gave 14-3-3 Bad PPI -5, Mcl1 Bid PPI 100*, Mcl1-Noxa inh 15, Hck-Nef inh 1, Mcl-1 Bim block 2 and eIF4E 4G PPI -5.
Screening CSc1nnc(-c2ccccc2)c(-c2ccccc2)n1 returned 14-3-3 Bad PPI -5, Mcl1 Bid PPI -19, Mcl1-Noxa inh 3, Hck-Nef inh 6 and eIF4E 4G PPI 7.
For O=C(OCn1nnc2ccccc2c1=O)c1ccco1 the results were 14-3-3 Bad PPI 1, Mcl1 Bid PPI -18, Mcl1-Noxa inh -1, Hck-Nef inh 1, Mcl-1 Bim block 2 and eIF4E 4G PPI -8.
Screening O=C(/C=C/c1ccc(-c2ccccc2[N+](=O)[O-])o1)c1ccco1 returned 14-3-3 Bad PPI 4, Mcl1 Bid PPI -58, Mcl1-Noxa inh 66*, Hck-Nef inh 35, Mcl-1 Bim block 2 and eIF4E 4G PPI 5.
`CCCc1nc2oc3cc(OC)ccc3c(=O)c2c(=O)n1CCc1ccccc1` gave 14-3-3 Bad PPI 15, Mcl1 Bid PPI 69*, Mcl1-Noxa inh 7, Hck-Nef inh -8 and eIF4E 4G PPI 7.
For COc1ccc(N=Cc2c(O)n(-c3ccc(OC)cc3)c(=O)c3ccccc23)cc1 the results were 14-3-3 Bad PPI 75*, Mcl1 Bid PPI 49, Mcl1-Noxa inh 46, Hck-Nef inh 32, Mcl-1 Bim block -2 and eIF4E 4G PPI 14.
`COC(=O)c1cc(C(=O)OC)cc(N2C(=O)CC(Sc3nc(C)cc(C)n3)C2=O)c1` (stereo not drawn) gave 14-3-3 Bad PPI 9, Mcl1 Bid PPI -11, Mcl1-Noxa inh 8, Hck-Nef inh -1, Mcl-1 Bim block 2 and eIF4E 4G PPI -8.
Screening COc1cc(CNc2ccccc2SC)cc(OC)c1OC returned 14-3-3 Bad PPI 40, Mcl1 Bid PPI 11, Mcl1-Noxa inh 22, Hck-Nef inh 2, Mcl-1 Bim block -3 and eIF4E 4G PPI 3.
For CN1CCC(NC(=O)NC2CCCCC2)CC1 the results were 14-3-3 Bad PPI -6, Mcl1 Bid PPI -13, Mcl1-Noxa inh -26, Hck-Nef inh 17 and eIF4E 4G PPI -3.
`Cc1ccc(-c2cc(C(=O)OCC(=O)N(C)C3CCS(=O)(=O)C3)c3ccccc3n2)c(C)c1` (stereo not drawn) gave 14-3-3 Bad PPI -8, Mcl1 Bid PPI -7, Mcl1-Noxa inh 12, Hck-Nef inh 12, Mcl-1 Bim block -2 and eIF4E 4G PPI -1.
`CCOC(=O)c1sc(NC(=O)c2cc(-c3cccc(O)c3)on2)c(C(=O)OCC)c1C` gave 14-3-3 Bad PPI 10, Mcl1 Bid PPI -2, Mcl1-Noxa inh 17, Hck-Nef inh -6, Mcl-1 Bim block -3 and eIF4E 4G PPI 5.
Screening Cc1ccc(Sc2ccc(N)cn2)cc1 returned 14-3-3 Bad PPI -4, Mcl1 Bid PPI -16, Mcl1-Noxa inh 5, Hck-Nef inh 0 and eIF4E 4G PPI -2.
`Cc1cccn2c(/C=N/OCc3cccc(F)c3)c(-c3ccc(Cl)cc3)nc12` gave 14-3-3 Bad PPI -2, Mcl1 Bid PPI -51, Mcl1-Noxa inh -18, Hck-Nef inh -2, Mcl-1 Bim block 1 and eIF4E 4G PPI -5.
COc1ccc(/C=C2\SC(=S)N(CCC(=O)NC3=NCCS3)C2=O)cc1OC was read as 14-3-3 Bad PPI 16, Mcl1 Bid PPI 22, Mcl1-Noxa inh 56*, Hck-Nef inh 0, Mcl-1 Bim block 0 and eIF4E 4G PPI -5.
